Targets with a hit are over-represented here; the source holds about 8,800 in all. About 0.5% of all pairs of compound and target were hits. Unmarked numbers belong to inactive results.
Legend:
Test in all cases: log2 fold change, soluble protein after heating vs DMSO (PISA); higher = thermal stabilisation; K562 lysate, 10 uM; active = over 0.2 and 3.5 SD of the protein, either way, in both replicates (recomputed)
[1] = compound: CN1CC[C@H](c2c(O)cc(O)c3c(=O)cc(-c4ccccc4Cl)oc23)[C@H](O)C1 [alvocidib]
How it was run: (§1)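 Following dounce homogenisation of K562 pellets in PBS pH 7.4 with 1 mM MgCl2, crude extract at 1 mg/mL protein was incubated for 30 min with 10 μM compound. Aliquots were then heated for 3 min over 48°C-58°C and pooled, NP-40 was added to 0.5% at 4°C, and soluble protein was recovered as the supernatant at 21,000xg for 90 min. Channel-sum-equalised TMTpro 16plex LC-MS/MS quantified this protein. Each value, from duplicates, is a log-two fold change in thermal stability relative to solvent controls.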

[2] = compound: CN1CCc2c(c3ccccc3n2Cc2ccc(C(=O)NO)cc2)C1 [Tubastatin A]
How it was run: as §1

[3] = compound: CNC(=O)C1=CC=CC=C1NC2=NC(=NC=C2Cl)NC3=C(C=C(C=C3)N4CCOCC4)OC
How it was run: as §1

[4] = compound: CNC(=O)c1ccc(Nc2ncc(C(F)(F)F)c(NCc3nccnc3N(C)S(C)(=O)=O)n2)cc1 [defactinib]
How it was run: as §1

[5] = compound: CNc1nc(-c2ccc3c(N)n[nH]c3c2)cc(N2C[C@@H](C(=O)NC3CCCCC3)CC[C@H]2C)n1
How it was run: as §1

[6] = compound: COC(=O)N[C@@H](C)CNc1nccc(-c2cn(C(C)C)nc2-c2cc(Cl)cc(NS(C)(=O)=O)c2F)n1 [encorafenib]
How it was run: as §1

[7] = compound: COC(=O)[C@H](CCSC)NC(=O)C1=C(C=C(C=C1)NC[C@H](CS)N)C2=CC=CC=C2
How it was run: as §1

[8] = compound: COc1cc(Nc2ncc3c(n2)-c2ccc(Cl)cc2C(c2c(F)cccc2OC)=NC3)ccc1C(=O)O [alisertib]
How it was run: as §1

[9] = compound: COc1cc2nc(-c3cc(F)ccc3O)nc(N[C@@H]3CNC[C@H]3C(C)(C)O)c2cc1OC
How it was run: as §1

[10] = compound: COc1cc2ncnc(Nc3ccc(F)c(Cl)c3)c2cc1OCCCN1CCOCC1 [gefitinib]
How it was run: as §1

[11] = compound: CS(=O)(=O)CCNCc1ccc(-c2ccc3ncnc(Nc4ccc(OCc5cccc(F)c5)c(Cl)c4)c3c2)o1 [lapatinib]
How it was run: as §1

[12] = compound: CS(=O)(=O)N1CCN(Cc2cc3nc(-c4cccc5[nH]ncc45)nc(N4CCOCC4)c3s2)CC1 [pictilisib]
How it was run: as §1

[13] = compound: C[C@@H](Oc1cc(-c2cnn(C3CCNCC3)c2)cnc1N)c1c(Cl)ccc(F)c1Cl [crizotinib]
How it was run: as §1

[14] = compound: C[C@H](C1=CC=C(C=C1)C(=O)NC2=C3C=CNC3=NC=C2)N
How it was run: as §1

[15] = compound: C[C@H](Nc1ncnc2nc[nH]c12)c1cc2cccc(Cl)c2c(=O)n1-c1ccccc1 [duvelisib]
How it was run: as §1

[16] = compound: Cc1cc(Nc2cc(CN3CCOCC3)c3nc(C)c(Cc4ccc(Cl)cc4F)n3n2)n[nH]1 [gandotinib]
How it was run: as §1

[17] = compound: Cc1cc(Nc2cc(N3CCN(C)CC3)nc(Sc3ccc(NC(=O)C4CC4)cc3)n2)n[nH]1 [tozasertib]
How it was run: as §1

[18] = compound: Cc1ccc(-n2nc(C(C)(C)C)cc2NC(=O)Nc2ccc(OCCN3CCOCC3)c3ccccc23)cc1 [doramapimod]
How it was run: as §1

[19] = compound: Cc1ccc(NC(=O)c2ccc(CN3CC[C@H](N(C)C)C3)c(C(F)(F)F)c2)cc1Nc1nccc(-c2cncnc2)n1 [bafetinib]
How it was run: as §1

[20] = compound: Cc1cccc(CC(=O)N2CCc3c2ccc(-c2cn(C)c4ncnc(N)c24)c3F)n1
How it was run: as §1

Chain of UniProt Q96RE7 (Q96RE7 whole entry, looked up): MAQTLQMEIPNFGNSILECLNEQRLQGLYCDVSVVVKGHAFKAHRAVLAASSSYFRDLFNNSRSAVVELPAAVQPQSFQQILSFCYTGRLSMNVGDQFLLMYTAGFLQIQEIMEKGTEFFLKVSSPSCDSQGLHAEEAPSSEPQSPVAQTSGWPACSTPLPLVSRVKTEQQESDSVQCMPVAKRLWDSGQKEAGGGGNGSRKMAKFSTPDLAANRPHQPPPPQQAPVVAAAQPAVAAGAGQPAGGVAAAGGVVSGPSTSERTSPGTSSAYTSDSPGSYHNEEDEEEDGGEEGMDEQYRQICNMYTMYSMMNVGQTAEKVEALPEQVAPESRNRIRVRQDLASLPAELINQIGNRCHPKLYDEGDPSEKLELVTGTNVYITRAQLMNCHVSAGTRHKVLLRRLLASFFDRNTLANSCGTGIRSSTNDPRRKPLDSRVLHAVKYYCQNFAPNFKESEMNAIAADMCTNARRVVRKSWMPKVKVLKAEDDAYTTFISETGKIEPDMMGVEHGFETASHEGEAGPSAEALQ
Chain of UniProt P43246 (P43246 whole entry, looked up): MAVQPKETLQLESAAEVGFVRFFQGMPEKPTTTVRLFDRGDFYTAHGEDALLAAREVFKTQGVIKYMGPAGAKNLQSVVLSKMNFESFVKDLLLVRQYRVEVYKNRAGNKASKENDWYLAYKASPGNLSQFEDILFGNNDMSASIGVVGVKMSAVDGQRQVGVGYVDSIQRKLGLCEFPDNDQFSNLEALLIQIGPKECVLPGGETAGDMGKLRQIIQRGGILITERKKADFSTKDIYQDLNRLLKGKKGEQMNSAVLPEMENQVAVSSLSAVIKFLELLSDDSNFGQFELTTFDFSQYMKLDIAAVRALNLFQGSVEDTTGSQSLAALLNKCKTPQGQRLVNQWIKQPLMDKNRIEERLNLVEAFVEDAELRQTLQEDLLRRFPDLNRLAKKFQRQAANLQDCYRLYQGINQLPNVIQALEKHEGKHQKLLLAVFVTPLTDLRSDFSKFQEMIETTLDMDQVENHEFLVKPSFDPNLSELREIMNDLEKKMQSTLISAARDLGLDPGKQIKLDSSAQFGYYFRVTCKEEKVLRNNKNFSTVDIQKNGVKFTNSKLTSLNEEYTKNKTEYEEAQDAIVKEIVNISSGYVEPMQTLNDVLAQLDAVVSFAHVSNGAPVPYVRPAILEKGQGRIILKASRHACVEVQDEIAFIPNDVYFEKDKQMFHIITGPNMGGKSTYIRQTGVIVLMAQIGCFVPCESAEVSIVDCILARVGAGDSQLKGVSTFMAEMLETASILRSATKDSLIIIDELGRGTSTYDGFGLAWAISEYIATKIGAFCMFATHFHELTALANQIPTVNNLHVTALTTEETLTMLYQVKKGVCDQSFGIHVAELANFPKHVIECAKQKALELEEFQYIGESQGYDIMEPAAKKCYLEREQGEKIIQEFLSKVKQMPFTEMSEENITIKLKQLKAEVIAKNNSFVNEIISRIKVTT
Chain of UniProt P00480 (P00480 whole entry, looked up): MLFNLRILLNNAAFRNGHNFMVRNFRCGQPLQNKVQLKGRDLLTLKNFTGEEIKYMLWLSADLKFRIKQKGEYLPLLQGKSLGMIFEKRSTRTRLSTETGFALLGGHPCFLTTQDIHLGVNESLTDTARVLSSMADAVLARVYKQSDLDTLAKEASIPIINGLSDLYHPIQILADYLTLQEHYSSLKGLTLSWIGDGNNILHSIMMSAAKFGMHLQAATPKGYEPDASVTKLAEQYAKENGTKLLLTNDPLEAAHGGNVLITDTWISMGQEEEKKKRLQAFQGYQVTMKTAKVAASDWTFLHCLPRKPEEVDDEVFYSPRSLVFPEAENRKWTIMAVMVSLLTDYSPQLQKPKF
Chain of UniProt Q96IY1 (Q96IY1 whole entry, looked up): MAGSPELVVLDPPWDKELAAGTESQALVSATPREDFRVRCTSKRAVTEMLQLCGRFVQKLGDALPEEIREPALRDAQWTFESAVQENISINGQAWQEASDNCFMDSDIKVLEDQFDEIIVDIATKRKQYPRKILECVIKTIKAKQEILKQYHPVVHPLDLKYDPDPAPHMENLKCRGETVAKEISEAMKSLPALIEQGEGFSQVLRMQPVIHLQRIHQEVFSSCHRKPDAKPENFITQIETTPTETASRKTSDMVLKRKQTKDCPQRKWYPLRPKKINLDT
Chain of UniProt P22059 (P22059 whole entry, looked up): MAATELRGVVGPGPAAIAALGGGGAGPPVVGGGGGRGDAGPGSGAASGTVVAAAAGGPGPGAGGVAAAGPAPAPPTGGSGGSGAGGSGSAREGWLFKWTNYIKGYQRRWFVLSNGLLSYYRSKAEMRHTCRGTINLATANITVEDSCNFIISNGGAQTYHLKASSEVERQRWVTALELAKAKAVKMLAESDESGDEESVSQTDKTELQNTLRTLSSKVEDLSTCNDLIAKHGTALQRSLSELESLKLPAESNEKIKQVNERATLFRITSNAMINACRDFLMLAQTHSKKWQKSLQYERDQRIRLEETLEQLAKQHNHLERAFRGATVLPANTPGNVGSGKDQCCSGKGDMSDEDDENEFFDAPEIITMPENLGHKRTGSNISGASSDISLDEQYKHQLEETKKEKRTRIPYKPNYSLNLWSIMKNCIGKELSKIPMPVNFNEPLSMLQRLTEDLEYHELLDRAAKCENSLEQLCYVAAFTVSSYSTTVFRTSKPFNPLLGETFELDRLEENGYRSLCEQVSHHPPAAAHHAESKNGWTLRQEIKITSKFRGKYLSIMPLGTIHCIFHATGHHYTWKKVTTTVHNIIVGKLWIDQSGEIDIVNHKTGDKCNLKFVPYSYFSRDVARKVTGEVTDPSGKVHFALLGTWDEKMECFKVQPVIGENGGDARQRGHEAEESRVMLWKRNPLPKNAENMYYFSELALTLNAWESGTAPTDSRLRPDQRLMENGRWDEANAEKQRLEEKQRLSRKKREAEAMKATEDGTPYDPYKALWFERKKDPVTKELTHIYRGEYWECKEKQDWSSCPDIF
Chain of UniProt Q96KB5 (Q96KB5 whole entry, looked up): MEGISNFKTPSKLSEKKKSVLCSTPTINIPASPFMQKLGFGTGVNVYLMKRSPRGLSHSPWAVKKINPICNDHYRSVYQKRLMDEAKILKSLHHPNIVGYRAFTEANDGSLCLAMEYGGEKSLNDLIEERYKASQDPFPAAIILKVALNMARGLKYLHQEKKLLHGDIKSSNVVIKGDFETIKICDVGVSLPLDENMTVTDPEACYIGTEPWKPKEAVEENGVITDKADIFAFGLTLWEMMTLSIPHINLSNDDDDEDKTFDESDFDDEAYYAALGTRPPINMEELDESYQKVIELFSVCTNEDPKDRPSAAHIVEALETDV
Chain of UniProt Q8TAT6 (Q8TAT6 whole entry, looked up): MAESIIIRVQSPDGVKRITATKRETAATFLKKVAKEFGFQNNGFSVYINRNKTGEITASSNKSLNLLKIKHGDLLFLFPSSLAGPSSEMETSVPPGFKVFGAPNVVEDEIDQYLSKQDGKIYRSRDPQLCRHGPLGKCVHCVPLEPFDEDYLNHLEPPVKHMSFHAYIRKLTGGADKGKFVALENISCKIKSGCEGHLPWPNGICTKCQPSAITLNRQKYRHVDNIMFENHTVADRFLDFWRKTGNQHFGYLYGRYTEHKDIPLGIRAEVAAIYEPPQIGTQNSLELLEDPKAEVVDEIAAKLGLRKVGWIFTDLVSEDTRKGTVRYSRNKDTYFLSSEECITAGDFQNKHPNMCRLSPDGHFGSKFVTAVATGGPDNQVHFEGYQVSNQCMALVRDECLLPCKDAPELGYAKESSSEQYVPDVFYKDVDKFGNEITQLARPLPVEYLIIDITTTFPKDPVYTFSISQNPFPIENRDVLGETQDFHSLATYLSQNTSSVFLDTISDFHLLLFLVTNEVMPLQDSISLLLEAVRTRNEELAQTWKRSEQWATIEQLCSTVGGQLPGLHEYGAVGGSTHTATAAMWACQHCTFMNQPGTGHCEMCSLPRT
Chain of UniProt Q9BTX1 (Q9BTX1 whole entry, looked up): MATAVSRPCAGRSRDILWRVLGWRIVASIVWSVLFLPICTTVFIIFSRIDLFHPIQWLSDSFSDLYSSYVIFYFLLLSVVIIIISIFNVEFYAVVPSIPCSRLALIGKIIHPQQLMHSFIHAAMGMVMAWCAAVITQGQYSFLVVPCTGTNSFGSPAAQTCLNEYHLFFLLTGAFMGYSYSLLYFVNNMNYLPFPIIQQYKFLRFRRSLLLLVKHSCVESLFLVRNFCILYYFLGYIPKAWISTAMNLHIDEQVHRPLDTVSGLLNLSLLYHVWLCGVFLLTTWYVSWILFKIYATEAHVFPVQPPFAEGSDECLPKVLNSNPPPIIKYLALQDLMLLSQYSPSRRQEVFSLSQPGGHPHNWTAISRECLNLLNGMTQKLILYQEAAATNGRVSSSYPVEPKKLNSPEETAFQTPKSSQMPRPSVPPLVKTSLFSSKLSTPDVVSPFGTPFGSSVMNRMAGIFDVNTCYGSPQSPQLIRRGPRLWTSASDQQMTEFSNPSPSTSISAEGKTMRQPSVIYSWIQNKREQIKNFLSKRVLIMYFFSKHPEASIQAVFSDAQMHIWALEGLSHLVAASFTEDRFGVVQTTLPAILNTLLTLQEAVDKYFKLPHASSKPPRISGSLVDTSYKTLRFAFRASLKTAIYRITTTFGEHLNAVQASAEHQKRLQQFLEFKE
Chain of UniProt Q9BRA0 (Q9BRA0 whole entry, looked up): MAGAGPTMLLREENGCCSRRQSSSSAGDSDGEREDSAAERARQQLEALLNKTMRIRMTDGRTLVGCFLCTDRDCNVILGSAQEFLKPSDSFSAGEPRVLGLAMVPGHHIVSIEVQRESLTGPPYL

Target	log2 fold change [1]	log2 fold change [2]	log2 fold change [3]	log2 fold change [4]	log2 fold change [5]	log2 fold change [6]	log2 fold change [7]	log2 fold change [8]	log2 fold change [9]	log2 fold change [10]	log2 fold change [11]	log2 fold change [12]	log2 fold change [13]	log2 fold change [14]	log2 fold change [15]	log2 fold change [16]	log2 fold change [17]	log2 fold change [18]	log2 fold change [19]	log2 fold change [20]
PAK1 (UniProt Q13153)	-0.023	0.026	0.011	-0.006	0.044	-0.012	0.023	0.016	0.02	-0.06	-0.037	-0.034	0.019	-0.117	0.044	-0.011	-0.02	-0.035	0.002	-0.005
PBK (UniProt Q96KB5)	0.013	-0.041	-0.001	-0.004	-0.015	-0.011	0.099	-0.013	-0.003	-0.023	-0.024	-0.011	-0.005	0.013	-0.006	-0.066	-0.005	-0.021	-0.02	-0.01
NSL1 (UniProt Q96IY1)	-0.026	-0.084	0.016	0.034	-0.004	-0.055	0.094	0.019	-0.014	-0.004	-0.003	-0.032	0.051	0.001	-0.033	0.094	-0.01	-0.047	0.034	0.006
NARS2 (UniProt Q96I59)	0.013	-0.157	-0.046	0.014	-0.04	-0.01	0.039	-0.006	-0.01	-0.016	0.039	-0.132	-0.034	0.039	-0.002	-0.058	0.013	-0.01	-0.053	0.024
NOC2L (UniProt Q9Y3T9)	-0.009	-0.066	0.043	0.121	0.257 (active)	0.048	-0.02	0.01	0.06	-0.03	-0.049	-0.012	-0.077	-0.004	-0.074	-0.037	-0.015	0.03	-0.137	0.09
MSH2 (UniProt P43246)	0.026	-0.105	-0.017	0.023	0.007	0.011	0.061	-0.011	-0.002	-0.007	-0.005	-0.003	-0.04	0.028	-0.001	-0.068	0.002	0.013	-0.026	0.002
NPLOC4 isoform 2 (UniProt Q8TAT6)	-0.06	0.013	0.019	-0.007	0.043	0.021	0.016	0.004	-0.007	-0.018	0.022	0.003	-0.023	-0.087	0.01	0.046	-0.003	0.056	-0.019	0.007
OSBP (UniProt P22059)	0	0.06	-0.193	-0.009	-0.155	0.017	0.001	0.026	0.042	-0.045	-0.101	-0.046	0.007	0	0.037	-0.072	-0.015	-0.028	-0.093	0.03
NDC1 (UniProt Q9BTX1)	-0.131	-0.046	-0.001	-0.058	-0.044	0.03	-0.297 (active)	0.011	0.047	-0.031	-0.087	-0.012	-0.027	-0.333 (active)	-0.044	0.185	-0.01	-0.001	-0.066	0.296 (active)
NAA38 isoform 2 (UniProt Q9BRA0)	-0.143	-0.005	0.01	0.013	0.03	-0.022	0.001	0.05	0.022	-0.017	-0.028	-0.018	0.001	-0.382 (active)	-0.016	0.202	0.062	-0.088	-0.041	0.244 (active)
PAXBP1 (UniProt Q9Y5B6)	-0.043	-0.069	0.015	0.005	-0.004	0.018	0.29 (active)	0.013	-0.003	-0.038	0.002	-0.077	-0.027	-0.037	-0.008	-0.029	0.012	0.038	-0.024	0.002
MYH11 isoform 2 (UniProt P35749)	-0.042	-0.069	-0.028	-0.083	0.031	-0.002	0.07	0.002	-0.005	0.031	0.075	-0.002	0.054	0.279 (active)	0.055	-0.004	0.031	-0.044	0.303	-0.018
OTC (UniProt P00480)	-1.18 (active)	0.148	-0.134	-0.188	-0.152	-0.047	-0.018	0.218	-0.023	0.184	-0.118	-0.026	-0.273	-4.33 (active)	0.159	-0.003	0.161	0.168	-0.412	0.377
NACC1 (UniProt Q96RE7)	-0.02	-0.086	0.002	-0.01	0.016	0.022	0.024	0.018	-0.012	-0.019	-0.032	0.034	0.01	-0.066	-0.002	0.006	-0.015	-0.011	-0.078	0.044
OSBPL6 isoform 5 (UniProt Q9BZF3)	-0.056	-0.05	-0.043	-0.063	-0.047	-0.005	0.015	-0.068	-0.004	0.164	0.077	0.008	0.367 (active)	-0.003	-0.003	0.033	0.036	0.005	0.32	0.004
NGLY1 (UniProt Q96IV0)	-0.041	-0.089	-0.013	0.022	0	-0.009	0.111	0.002	0.001	-0.044	-0.017	-0.002	-0.058	0.038	-0.001	-0.053	-0.025	-0.013	-0.048	0.04
